High-throughput results: PubChem BioAssay, Broad Institute
Rows were chosen to be rich in hits. Some 2.8% of all compounds tested hit in one or more screens of this group.
Env fusion inh: HIV envelope-mediated fusion inhibition. 360,000 tested, 1.1% active. AID 651610. HeLa-JRFL Env/CEM21 cell fusion, luciferase. inhibition, % at 12.3 µM;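 active means mean replicate inhibition score of at least 50 and every replicate individually at or above 50; inconclusive means only one of the two criteria met; inactive means mean below 50 and not all replicates reaching 50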;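 further: 0% = plate neutral controls and 100% = maraviroc near 300 nM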
EBV LMP1 NFkB: reduces LMP1-driven NF-kappaB luciferase signal. LMP1-induced NF-kappaB luciferase reporter cells, luminescence. inhibition, % at 12.5 µM. 350,000 tested, 0.69% active. AID 504558; in the data active means inhibition above about 41%; inconclusive means no clear call, values can overlap the other calls;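 further: 0% = neutral control wells and 100% = reference inhibitor control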
N-glyco inh: N-linked glycosylation inhibition. 360,000 tested, 0.23% active. D54 ERlucT glycosylation luciferase reporter, 24 h; percent of 100 nM tunicamycin response. reporter increase, % at 12.5 µM. AID 588692;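 active means mean luciferase reporter signal, scaled so untreated is 0 and the glycosylation-blocking control 100, at or above a set limit in every replicate; inconclusive means mean reaches the limit but not every replicate does; inactive means mean below the limit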;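 further: luciferase carries N-glycosylation sites so blocking glycosylation raises the light; 0% = median of neutral control wells and 100% = median of 100 nM tunicamycin wells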
Shn3 inh set2: Schnurri-3 reporter inhibition in Clone20 osteoblasts. Clone20 osteoblast Shn3 3'UTR firefly luciferase, 24 h. inhibition, % at 12.5 µM. 360,000 tested, 0.52% active;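 active means mean inhibition of at least 75% with every replicate also reaching 75%; inconclusive means mean inhibition at least 75% but some replicate below; inactive means mean inhibition below 75%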;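 further: 0% = median of neutral control wells and 100% = pilot-screen positive control compound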
PAX8 reporter: lowers PAX8-driven luciferase in RMG-I cells; RMG-I TPO-luciferase reporter, SteadyGlo, 24 h; inhibition, % at 12.6 µM; 360,000 tested, 1.2% active; AID 652154;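 active means mean replicate inhibition at least 60% with every replicate also reaching 60%; inconclusive means only one of the two criteria is met; inactive means mean below 60% and not all replicates reaching 60%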;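 further: luciferase light reporting Pax8 driven TPO promoter activity; plate controls were median of neutral control wells for no effect and mitoxantrone controls for full effect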
NSD2 HMT inh: inhibitors of human histone methyltransferase NSD2. O96028. NSD2 peptide methylation, AlphaScreen, 120 min. inhibition, % at 12.5 µM. 310,000 tested, 0.54% active; in the data active means inhibition above about 50%
Target sequence (O96028 whole entry, looked up): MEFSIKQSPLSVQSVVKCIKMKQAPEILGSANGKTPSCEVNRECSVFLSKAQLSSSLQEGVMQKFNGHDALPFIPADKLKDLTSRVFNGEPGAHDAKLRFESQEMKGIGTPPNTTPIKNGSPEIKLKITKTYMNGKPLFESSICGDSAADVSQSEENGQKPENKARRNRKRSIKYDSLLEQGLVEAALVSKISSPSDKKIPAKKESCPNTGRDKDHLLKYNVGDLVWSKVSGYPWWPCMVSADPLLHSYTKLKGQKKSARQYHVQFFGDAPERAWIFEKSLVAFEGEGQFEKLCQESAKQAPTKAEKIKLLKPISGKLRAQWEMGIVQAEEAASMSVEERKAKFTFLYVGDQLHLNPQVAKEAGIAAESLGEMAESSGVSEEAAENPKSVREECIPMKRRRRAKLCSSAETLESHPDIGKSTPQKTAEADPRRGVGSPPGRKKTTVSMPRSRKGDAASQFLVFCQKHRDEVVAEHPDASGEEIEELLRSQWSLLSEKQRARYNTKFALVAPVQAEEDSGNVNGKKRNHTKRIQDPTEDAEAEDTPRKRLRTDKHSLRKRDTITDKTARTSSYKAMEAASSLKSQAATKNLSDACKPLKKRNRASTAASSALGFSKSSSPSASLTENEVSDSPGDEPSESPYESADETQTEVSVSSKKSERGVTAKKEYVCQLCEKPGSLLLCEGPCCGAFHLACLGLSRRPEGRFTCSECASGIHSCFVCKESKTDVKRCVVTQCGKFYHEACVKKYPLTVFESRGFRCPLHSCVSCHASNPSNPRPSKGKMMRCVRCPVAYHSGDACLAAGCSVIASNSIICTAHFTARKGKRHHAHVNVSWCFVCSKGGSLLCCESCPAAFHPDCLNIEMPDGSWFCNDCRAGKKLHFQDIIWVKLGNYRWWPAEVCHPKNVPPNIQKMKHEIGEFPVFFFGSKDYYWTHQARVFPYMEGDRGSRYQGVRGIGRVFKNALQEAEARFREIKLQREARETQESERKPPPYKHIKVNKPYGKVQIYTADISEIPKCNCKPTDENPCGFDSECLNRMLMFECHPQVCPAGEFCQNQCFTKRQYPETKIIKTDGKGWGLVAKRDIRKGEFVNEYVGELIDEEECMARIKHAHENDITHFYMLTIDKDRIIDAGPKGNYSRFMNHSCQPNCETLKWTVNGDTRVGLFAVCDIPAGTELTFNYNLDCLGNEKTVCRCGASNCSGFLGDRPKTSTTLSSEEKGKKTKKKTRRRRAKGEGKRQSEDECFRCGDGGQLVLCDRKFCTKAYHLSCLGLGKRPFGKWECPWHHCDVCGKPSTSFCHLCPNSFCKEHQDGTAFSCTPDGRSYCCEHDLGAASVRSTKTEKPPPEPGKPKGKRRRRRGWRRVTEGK
AlphaScreen art: AlphaScreen assay artifact in NSD2 counter-screen. shares compounds with NSD2 HMT inh. AlphaScreen artifact counterscreen, preloaded methylated H4 peptide. AC35, µM (series often up to 10 µM), without a hit: at the highest dose activity change, negative = signal loss. 1,500 tested, 9.4% active. AID 1053174; call rule not given here
Starred values were filed as active, the others as inactive; [ ] = remark or other dose.

CCNC(=S)N1CCN(c2ccccn2)CC1 was read as Env fusion inh 18, EBV LMP1 NFkB -8, N-glyco inh 3, Shn3 inh set2 -6, PAX8 reporter -3 and NSD2 HMT inh 0.
Cc1noc(C)c1S(=O)(=O)N(C)C[C@H]1Oc2c(NC(=O)C3CCOCC3)cccc2C(=O)N([C@H](C)CO)C[C@H]1C was read as Env fusion inh -6[16.7 µM] and PAX8 reporter -6.
For COc1cccc(-c2ccc3c(c2)[C@@H]2[C@@H](CCN2C(=O)NC2CCCCC2)[C@@H](CO)N3C)c1 the results were Env fusion inh -4[16.7 µM] and PAX8 reporter 38.
For COCCNc1nc(-c2ccccc2)nc2ccccc12 the results were Env fusion inh 4, EBV LMP1 NFkB 4, N-glyco inh 2, Shn3 inh set2 -3, PAX8 reporter -15, NSD2 HMT inh 51* and AlphaScreen art -3%.
Cc1cc(=O)oc(C)c1C(=O)OCC(=O)c1ccccc1 was read as Env fusion inh -41, EBV LMP1 NFkB 10, N-glyco inh -1, Shn3 inh set2 -2, PAX8 reporter -40, NSD2 HMT inh 54* and AlphaScreen art -5%.
Screening Cc1cc(C=O)c(C)n1-c1ccc(Cl)c(C(=O)O)c1 returned Env fusion inh -2, EBV LMP1 NFkB -3, N-glyco inh 0, Shn3 inh set2 -10, PAX8 reporter 7, NSD2 HMT inh 167* and AlphaScreen art -8%.
Screening O=C1C=C(N2CCOCC2)c2ccccc2C1=O returned Env fusion inh 65*, EBV LMP1 NFkB 12, N-glyco inh -21, Shn3 inh set2 97*, PAX8 reporter 74*, NSD2 HMT inh active and AlphaScreen art -2%.
`COc1ccccc1NC(=O)NCc1ccco1` gave Env fusion inh 26, EBV LMP1 NFkB -7, N-glyco inh 2, Shn3 inh set2 28, PAX8 reporter 2 and NSD2 HMT inh -1.
For CCOC(=O)C1=CN(c2cccc(F)c2)C=C(C(=O)OCC)C1c1cc(OC)c(O)c([N+](=O)[O-])c1 the results were Env fusion inh 24, EBV LMP1 NFkB -9, N-glyco inh -5, Shn3 inh set2 -5, NSD2 HMT inh 57* and AlphaScreen art -16%.
Screening O=C(O)CN1C(=O)/C(=C/c2ccc(SCc3ccccc3)o2)SC1=S returned Env fusion inh 6, EBV LMP1 NFkB -1, N-glyco inh 4, Shn3 inh set2 2, PAX8 reporter -11, NSD2 HMT inh 54* and AlphaScreen art -6%.
`Cc1ccc(-c2cc(C(F)(F)F)n3nc(C(=O)N4CCN5CCCC5C4)cc3n2)cc1` (stereo not drawn) gave Env fusion inh 27, EBV LMP1 NFkB 2, N-glyco inh 0, Shn3 inh set2 15, PAX8 reporter 6, NSD2 HMT inh 75* and AlphaScreen art 0%.
Screening C[C@@H]1CN([C@H](C)CO)C(=O)c2cc(C#Cc3ccccn3)cnc2O[C@@H]1CN(C)Cc1ccncc1 returned Env fusion inh -16[16.7 µM].
Screening Cc1c(Cc2ccccc2)c(=O)oc2c(O)c(O)ccc12 returned Env fusion inh -58, EBV LMP1 NFkB 7, N-glyco inh 2, Shn3 inh set2 13, PAX8 reporter 5, NSD2 HMT inh 61* and AlphaScreen art -12%.
`COc1ccc(NC(=O)N(C)C[C@H]2Oc3c(NC(=O)CCCCCC(=O)Nc4ccccc4N)cccc3C(=O)N([C@H](C)CO)C[C@H]2C)cc1` gave PAX8 reporter -12.
`COc1ccccc1C#Cc1cnc2c(c1)C(=O)N([C@H](C)CO)C[C@H](C)[C@@H](CN(C)C(=O)c1ccc3c(c1)OCO3)O2` gave Env fusion inh 18[16.7 µM] and PAX8 reporter 21.
`CC1CCN(CCc2nc3cc(NS(=O)(=O)c4ccc(F)cc4)ccc3n2C)CC1` gave Env fusion inh 18, EBV LMP1 NFkB 3, N-glyco inh -10, Shn3 inh set2 8, PAX8 reporter 56 and NSD2 HMT inh 3.
For CCCOc1ccc(-c2nc(SCc3ccccc3)[nH]c(=O)c2C#N)cc1OC the results were Env fusion inh 15, EBV LMP1 NFkB 10, N-glyco inh 1, Shn3 inh set2 17, PAX8 reporter -6, NSD2 HMT inh 66* and AlphaScreen art 0%.
For Cc1nn(-c2ccccn2)c2c1C(=O)C(Br)CC2 (stereo not drawn) the results were EBV LMP1 NFkB 12, N-glyco inh 7, Shn3 inh set2 4, NSD2 HMT inh 100* and AlphaScreen art -1%.
For CC1(C)Cc2c(c(-c3ccco3)[nH]c(=O)c2C#N)CO1 the results were EBV LMP1 NFkB -3, N-glyco inh 2, Shn3 inh set2 3, NSD2 HMT inh 58* and AlphaScreen art 0%.
`COc1ccc2[nH]c(=O)c(CN(Cc3ccco3)Cc3nnnn3Cc3ccccc3)cc2c1` gave EBV LMP1 NFkB -1, N-glyco inh 1 and Shn3 inh set2 12.
For Cc1cccc(NC(c2ccc(O)cc2)c2ccc3ccc(C)nc3c2O)n1 (stereo not drawn) the results were Env fusion inh -80, EBV LMP1 NFkB 9, N-glyco inh -2, Shn3 inh set2 18 and NSD2 HMT inh -2.
`Nc1nonc1C(=O)NCCNC(=O)c1ccccc1F` gave EBV LMP1 NFkB -24, N-glyco inh 2, Shn3 inh set2 15, NSD2 HMT inh 67* and AlphaScreen art 2%.
O=C1Cc2ccccc2C(=O)N1c1ccccc1 was read as Env fusion inh 5, EBV LMP1 NFkB 4, N-glyco inh 2, Shn3 inh set2 13, PAX8 reporter 10, NSD2 HMT inh 86* and AlphaScreen art -7%.
`O=S(=O)(N[C@@H]1CC[C@H](CCn2cc(-c3ccccc3F)nn2)O[C@@H]1CO)c1ccc(Cl)cc1` gave Env fusion inh 10[16.7 µM] and PAX8 reporter 24.
Screening C[C@@H]1CN([C@H](C)CO)S(=O)(=O)c2ccc(C3=CCCCC3)cc2O[C@@H]1CN(C)Cc1ccccc1F returned Env fusion inh 34[16.7 µM].
For CC(=O)N1C(c2ccccc2O)C[C@]2(C)CC(=O)NC12 (stereo partly drawn) the results were Env fusion inh 4, EBV LMP1 NFkB -6, N-glyco inh 0, Shn3 inh set2 -13, PAX8 reporter -21 and NSD2 HMT inh 0.
